Results on 62 compounds are retold here after PubChem BioAssay AID493222 (Johns Hopkins Ion Channel Center, 2011).

Out of some 2,400 compounds screened, about 95 (4%) were called active.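 Rule for the calls: active = mean of duplicate membrane potential ratios lying over 3 SD above or below the buffer control mean, so actives fall on both sides; inactive = the rest.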 Only a sample is shown.

This experiment is described as follows: membrane potential effects in parental HEK293, counter-screen for CHT inhibitor project, cell-based, membrane potential dye (AID 493222).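 For membrane potential ratio readout (active if shifted either direction beyond buffer ±3SD; no single direction): ratio is peak minus trough fluorescence over baseline after EC90 choline challenge.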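 Note: parental cells lack the transporter so any hit is non-specific.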 The conditions noted are these: choline response, at 10 µM; active = decrease or increase beyond buffer ±3SD. A general note: Counterscreens check selectivity or assay interference.
As to `O=C(O)c1ccc(N/N=C/c2cn(-c3ccccc3)nc2-c2cccs2)cc1`, the membrane potential ratio readout (active if shifted either direction beyond buffer ±3SD; no single direction) entry is “inactive”. In the case of `O=C(NCCc1ccc2c(c1)OCCO2)c1cc2ccccc2o1` it was “inactive”; in that of `CC(C)n1c(=S)[nH]c2cc(C(F)(F)F)ccc21`, “inactive”. The same measure for `CCCCCn1c(=O)c(C(=O)OCC)c(Cl)c2ccccc21`: “inactive”; for `COc1ccc(Cn2c(=O)sc3ccccc32)cc1OC`: -8.59 (active).

On to `COCCNc1nc(-n2nc(C)cc2C)nc2sc3c(c12)CCCC3`, for which the membrane potential ratio readout (active if shifted either direction beyond buffer ±3SD; no single direction) result was “inactive”. `CC1CCN(CCCNC(=O)CN2C(=O)CSc3ccc(S(=O)(=O)N4CCCCC4)cc32)CC1`: the membrane potential ratio readout (active if shifted either direction beyond buffer ±3SD; no single direction) entry is “inactive”. `CC(=O)c1ccc(Oc2cc(C)nc(-n3nc(C)cc3C)n2)cc1`: the membrane potential ratio readout (active if shifted either direction beyond buffer ±3SD; no single direction) result is “inactive”. `COC(=O)C(C(=O)Nc1cccc(Cl)c1C)C1CCCC1` (configuration not stated): the membrane potential ratio readout (active if shifted either direction beyond buffer ±3SD; no single direction) result was “inactive”.

In the case of `CN(C)c1ccc(Nc2c3c4c(cccc4n(C)c2=O)C(=O)c2ccccc2-3)cc1`, the membrane potential ratio readout (active if shifted either direction beyond buffer ±3SD; no single direction) entry is “inactive”. As for `C/C(=N\N=C(N)N)c1ccc(Cl)cc1`, the membrane potential ratio readout (active if shifted either direction beyond buffer ±3SD; no single direction) result is “inactive”. Turning to `CCOC(=O)N1CCN(C(=O)c2ccc(CN(c3ccc(C)c(C)c3)S(C)(=O)=O)cc2)CC1`, the membrane potential ratio readout (active if shifted either direction beyond buffer ±3SD; no single direction) result was “inactive”.

`CC(=O)OCCOCn1cnn2c(=O)c(Br)c(C)nc12`: the membrane potential ratio readout (active if shifted either direction beyond buffer ±3SD; no single direction) result was “inactive”. In the case of `Nc1cc(N2CCCCCC2)c2nonc2c1[N+](=O)[O-]` it was “inactive”; in that of `N#Cc1ccc(C(=O)Nc2cccc3cccnc23)c(F)c1`, “inactive”. For `Cc1[nH]c2ccccc2c1C(=O)CN1CCCC(C)C1` (configuration not stated), the membrane potential ratio readout (active if shifted either direction beyond buffer ±3SD; no single direction) result is “inactive”. As to `C=CCn1c(SCc2ccc(C(=O)NCCO)cc2)nc2ccccc2c1=O`, the membrane potential ratio readout (active if shifted either direction beyond buffer ±3SD; no single direction) result was “inactive”.

On to `CC(C)(C)C(=O)/C(C#N)=C/c1ccc(O)cc1`, for which the membrane potential ratio readout (active if shifted either direction beyond buffer ±3SD; no single direction) entry is “inactive”.

As to `Cc1c(C(=O)OC(C)C)sc(NC(=O)c2cccnc2)c1C#N`, the membrane potential ratio readout (active if shifted either direction beyond buffer ±3SD; no single direction) result is “inactive”. Turning to `Cc1cccc(N(C)C(=O)CN2C(=O)COc3ccc(S(=O)(=O)N4CCCCCC4)cc32)c1`, the membrane potential ratio readout (active if shifted either direction beyond buffer ±3SD; no single direction) was -12.1 (active). On to `CN(Cc1ccccc1)CC(O)COc1ccc(CNCc2cc3ccccc3s2)cc1` (configuration not stated), for which the membrane potential ratio readout (active if shifted either direction beyond buffer ±3SD; no single direction) result is “inactive”. For `O=C(c1cccs1)C1C(c2ccc(Br)cc2)NC(=S)NC1(O)C(F)(F)F` (configuration not stated), the membrane potential ratio readout (active if shifted either direction beyond buffer ±3SD; no single direction) entry was “inactive”. For `COc1ccc(C(=O)NC(C)c2nccs2)cc1OC1CCN(C(C)C)CC1` (configuration not stated), the membrane potential ratio readout (active if shifted either direction beyond buffer ±3SD; no single direction) entry was “inactive”. In the case of `CC(C(=O)NC1CCS(=O)(=O)C1)N1C(=O)/C(=C/c2ccc(Cl)cc2)SC1=S` (configuration not stated) it was “inactive”.

On to `Cc1ccc(CS(=O)(=O)c2ncc(Cl)c(C(=O)Nc3nnc(C)s3)n2)cc1`, for which the membrane potential ratio readout (active if shifted either direction beyond buffer ±3SD; no single direction) entry was “inactive”. For the compound `CCCCCn1c(=O)[nH]c2cc(C(=O)NCCCN3CCCCC3C)ccc2c1=O` (configuration not stated), the membrane potential ratio readout (active if shifted either direction beyond buffer ±3SD; no single direction) result was “inactive”. Take `Cc1nn(CC(=O)NCC2CCCO2)c(=O)c2cc3ccccc3n12` (configuration not stated): the membrane potential ratio readout (active if shifted either direction beyond buffer ±3SD; no single direction) entry is “inactive”. The same measure for `CC1CCCC(NC(=O)c2cccc(N3CCCC3=O)c2)C1C` (configuration not stated): “inactive”. As for `Cc1ccc(C(=O)NC2CCCC(C)C2C)cc1S(=O)(=O)N1CCCCC1` (configuration not stated), the membrane potential ratio readout (active if shifted either direction beyond buffer ±3SD; no single direction) entry was “inactive”. Turning to `COc1ccc2c(c1)OC(O)(C(F)(F)C(F)F)CC2=O` (configuration not stated), the membrane potential ratio readout (active if shifted either direction beyond buffer ±3SD; no single direction) result was “inactive”. Regarding `CCN(Cc1ccccc1)S(=O)(=O)c1cc(C(=O)O)ccc1OC`, the membrane potential ratio readout (active if shifted either direction beyond buffer ±3SD; no single direction) result was “inactive”.

Regarding `C/C(=N/NC(=O)c1cc(Cl)ccc1O)C12CC3CC(CC(C3)C1)C2`, the membrane potential ratio readout (active if shifted either direction beyond buffer ±3SD; no single direction) result was “inactive”.

For `COc1ccc(C(=O)NNC(=S)NC(=O)c2ccccc2)cc1`, the membrane potential ratio readout (active if shifted either direction beyond buffer ±3SD; no single direction) entry was “inactive”. `CCOC(=O)C1(CCOC)CCN(Cc2ccc(C(=O)OC)cc2)CC1`: the membrane potential ratio readout (active if shifted either direction beyond buffer ±3SD; no single direction) result was “inactive”.

With `COc1ccc(C(CNC(=O)c2cccc(NS(=O)(=O)c3ccc(C)c(F)c3)c2)N2CCCC2)cc1` (configuration not stated), the membrane potential ratio readout (active if shifted either direction beyond buffer ±3SD; no single direction) result was “inactive”. On to `CC1CN(S(=O)(=O)c2ccc(C(=O)NN3CCN(C)CC3)cc2)CC(C)O1` (configuration not stated), for which the membrane potential ratio readout (active if shifted either direction beyond buffer ±3SD; no single direction) result is “inactive”. As for `CC(C)(C)NC(=O)NC(=O)CN1CCC(Cc2ccccc2)CC1`, the membrane potential ratio readout (active if shifted either direction beyond buffer ±3SD; no single direction) entry is “inactive”. The same measure for `COC(=O)CN1C(C)=Nc2ccc(Br)cc2C1c1ccccc1` (configuration not stated): “inactive”; for `Cc1cccc(C)c1NC(=O)c1ccc(CN2CCc3ccccc3C2)cc1`: “inactive”.

Regarding `O=S(=O)(Cc1cc(Cl)nc(-c2cccnc2)n1)c1ccccc1`, the membrane potential ratio readout (active if shifted either direction beyond buffer ±3SD; no single direction) result is “inactive”.

Turning to `Oc1c(Cl)cc(Cl)c(Cl)c1Cc1c(O)c(Cl)cc(Cl)c1Cl`, the membrane potential ratio readout (active if shifted either direction beyond buffer ±3SD; no single direction) entry was “inactive”. `COc1ccc(N2C(=O)CNC2=S)cc1`: the membrane potential ratio readout (active if shifted either direction beyond buffer ±3SD; no single direction) result was “inactive”. For the compound `Cc1ccc(NNC(=O)c2cccs2)cc1Cl`, the membrane potential ratio readout (active if shifted either direction beyond buffer ±3SD; no single direction) result is “inactive”. For the compound `CCC(C)c1ccc(NC(=S)NCc2ccccn2)cc1` (configuration not stated), the membrane potential ratio readout (active if shifted either direction beyond buffer ±3SD; no single direction) entry was “inactive”. In the case of `CCOC(=O)N1CCN(C(=O)C2CCN(c3ncnc4c3sc3cccc(F)c34)CC2)CC1`, the membrane potential ratio readout (active if shifted either direction beyond buffer ±3SD; no single direction) entry is “inactive”. In the case of `O=C(Cn1nc(C(F)(F)F)c2c1CCC2)NCc1ccc(F)cc1` it was “inactive”; in that of `O=C(OCC(=O)c1c[nH]c2ccccc12)c1cccc(O)c1`, “inactive”.

Consider `C/C(=N\NC(N)=S)c1cccnc1`, for which the membrane potential ratio readout (active if shifted either direction beyond buffer ±3SD; no single direction) result was “inactive”. As to `CCc1nc(C)cn1S(=O)(=O)c1cc([N+](=O)[O-])ccc1Cl`, the membrane potential ratio readout (active if shifted either direction beyond buffer ±3SD; no single direction) was 2.6 (active). For the compound `CCOCCCN(C)C1CCN(C(=O)c2oc3ccccc3c2NC(=O)COc2cccc(C)c2)CC1`, the membrane potential ratio readout (active if shifted either direction beyond buffer ±3SD; no single direction) was 3.33 (active).

On to `COc1ccc(C(=O)NC(=S)NNC(=O)CCc2ccccc2)cc1`, for which the membrane potential ratio readout (active if shifted either direction beyond buffer ±3SD; no single direction) entry was “inactive”. In the case of `COc1ccc(-n2nnnc2CNC(=O)c2ccc3ccccc3c2)cc1`, the membrane potential ratio readout (active if shifted either direction beyond buffer ±3SD; no single direction) entry is “inactive”. `Cc1cc(NS(=O)(=O)c2ccc(NC(=O)C(C)Oc3cccc(C)c3C)cc2)nc(C)n1` (configuration not stated): the membrane potential ratio readout (active if shifted either direction beyond buffer ±3SD; no single direction) result is “inactive”. `O=C(O)CC1=C(Nc2ccccc2)C(=O)N(c2ccccc2)C1c1ccc(Cl)cc1` (configuration not stated): the membrane potential ratio readout (active if shifted either direction beyond buffer ±3SD; no single direction) result was “inactive”. The same measure for `FC(F)(F)c1cccc(NC(=S)Nc2cccc(Cl)c2)c1`: “inactive”; for `CC1CCN(C(=O)CN(c2ccc(Oc3ccccc3)cc2)S(C)(=O)=O)CC1`: “inactive”; for `CCc1ccccc1N1CN(Cc2ccco2)CNC1=S`: “inactive”. As for `O=C(Nc1ccn(Cc2ccccc2)n1)c1n[nH]c([N+](=O)[O-])c1Cl`, the membrane potential ratio readout (active if shifted either direction beyond buffer ±3SD; no single direction) entry was “inactive”. Regarding `COc1cc2ccccc2cc1C(=O)Nc1ccc(S(=O)(=O)Nc2cc(C)on2)cc1`, the membrane potential ratio readout (active if shifted either direction beyond buffer ±3SD; no single direction) entry was “inactive”. In the case of `Cc1cc(OC(C)C(=O)Nc2ccc(S(=O)(=O)Nc3onc(C)c3C)cc2)cc(C)c1Cl` (configuration not stated), the membrane potential ratio readout (active if shifted either direction beyond buffer ±3SD; no single direction) result was “inactive”. Turning to `CNCC(O)c1ccc(O)c(O)c1` (configuration not stated), the membrane potential ratio readout (active if shifted either direction beyond buffer ±3SD; no single direction) result was “inactive”. As to `Cc1ccccc1-n1nnc2c(=O)oc3ccccc3c21`, the membrane potential ratio readout (active if shifted either direction beyond buffer ±3SD; no single direction) entry was “inactive”.
